High-throughput results deposited in PubChem by National Center for Advancing Translational Sciences (NCATS).
NTMT1 inhibitor – inhibitors of human N-terminal methyltransferase NTMT1 | Q9BV86 | NTMT1 MTase-Glo SAH luminescence, purified enzyme | Potency, µM (series often up to 114 µM), for inactives: top-dose activity change, negative = inhibition, usual class: inhibitors | 2.5% of 59,000 active | AID 1645870;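 note: potency is the fitted concentration of half-maximal effect; plate controls were DMSO vehicle for no effect and no enzyme for full effect; nearly all actives have a fitted effect of over 65% in size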
Target sequence (Q9BV86 whole entry, looked up): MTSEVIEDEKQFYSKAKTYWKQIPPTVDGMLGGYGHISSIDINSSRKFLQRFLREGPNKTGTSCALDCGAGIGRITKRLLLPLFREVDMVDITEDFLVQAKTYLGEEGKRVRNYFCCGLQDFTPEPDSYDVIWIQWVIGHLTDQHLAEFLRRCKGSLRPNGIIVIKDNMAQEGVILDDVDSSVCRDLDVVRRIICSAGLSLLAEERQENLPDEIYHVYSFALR
FH mod – Identification of activators of human fumarate hydratase by quantitative high-throughput screening; Potency, µM (highest dose often 79.9 µM), for inactives: top-dose activity change, negative = inhibition, most hits filed as inhibitors; FH coupled MDH/diaphorase resazurin fluorescence, 15 min; Fumarate hydratase, mitochondrial (Homo sapiens), P07954; AID 1347055, 2019; 0.22% of 54,000 active; note: potency is the fitted concentration of half-maximal effect; % is set by controls: 0 for no effect and ±100 for the full control effect; the screen sought activators but most active calls are inhibition curves; nearly all actives have a fitted effect of over 45% in size
HTT-AS promoter – HTT-AS promoter activation; HEK293 HTT-AS promoter firefly luciferase reporter, 24 h; response scale: percent change from vehicle, -100% = no light; Potency, µM (doses to about 57.5 µM), inactives show at the highest dose activity change, positive = activation, most hits filed as activators; 0.24% of 48,000 active; note: potency is the fitted concentration of half-maximal effect; nearly all actives have a fitted effect of over 55% in size
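HEK293 luciferase promoter-reporter cells (2,500/well) plated 24 h, then compounds added at up to 57.5 uM final for 24 h at 37 °C. Firefly luminescence by Dual-Glo, normalized to vehicle (0%) and zero RLU (-100%).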
GALK inhibitor – inhibitors of human galactokinase (GALK). Potency, µM (highest dose often 57.5 µM), without a hit: at the highest dose activity, negative = inhibition, most hits filed as inhibitors. P51570. 44,000 tested, under 10 active. recombinant GALK, Kinase-Glo ATP luminescence, 1 h;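 note: plate controls were full GALK reaction for no effect and reaction lacking GALK for full effect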
Target sequence (P51570 whole entry, looked up): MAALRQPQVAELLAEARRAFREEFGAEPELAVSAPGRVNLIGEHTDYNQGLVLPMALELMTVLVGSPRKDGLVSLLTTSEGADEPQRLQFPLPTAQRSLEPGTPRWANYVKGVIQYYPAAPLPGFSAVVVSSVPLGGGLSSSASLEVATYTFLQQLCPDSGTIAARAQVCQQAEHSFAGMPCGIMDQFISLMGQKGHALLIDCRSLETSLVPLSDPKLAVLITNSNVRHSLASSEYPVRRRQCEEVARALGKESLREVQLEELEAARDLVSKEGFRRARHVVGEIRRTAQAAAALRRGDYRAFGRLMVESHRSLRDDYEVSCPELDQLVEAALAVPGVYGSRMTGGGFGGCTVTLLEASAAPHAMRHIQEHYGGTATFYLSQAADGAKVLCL
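Compounds were pinned into ATP buffer, then GALK-galactose mix was added (final 5 nM enzyme, 35 uM ATP, 100 uM galactose, pH 8.0). After 1 h at room temperature, Kinase-Glo Plus was added and luminescence read.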
HTT prom inh – inhibits huntingtin promoter activity | HEK293 HTT promoter firefly luciferase reporter, 24 h | Potency, µM (highest dose often 57.5 µM), without a hit: at the top dose activity change, negative = inhibition, actives largely listed as inhibitors | 0.93% of 48,000 active | AID 1508623; note: potency is the fitted concentration of half-maximal effect; nearly all actives have a fitted effect of over 50% in size
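Firefly luciferase signal from promoter-reporter HEK293 cells was scaled between vehicle (0%) and zero RLU (-100%). Compounds were tested at final concentrations of up to 57.5 uM over 24 h at 37 degrees C. PTC124 at 50 uM final served as control inhibitor.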
Numbers without * were called inactive; ? = inconclusive; / = not tested or not shown; ! = not active in a repeat; [ ] = remark or other dose. Most compounds without a hit are left out; they make up all but 2.5% or so of the library. Calls come from the whole dose curve; as a rule, active = well fitted curve in the direction sought with a large enough effect; inconclusive = small, poorly fitted or top-dose-only effect, or another doubt; inactive = no such curve, though single readings can be large; an effect the other way counts as inactive or inconclusive.

SMILES	NTMT1 inhibitor	FH mod	HTT-AS promoter	GALK inhibitor	HTT prom inh
Cc1cccc(-c2ccc(=O)n(CC(=O)NCCc3ccccc3)n2)c1	3%	/	/	/	/
COc1ccc(N2CCN(C(=O)C3CCN(Cc4nc(-c5ccc(Cl)cc5)oc4C)CC3)CC2)cc1	89µM*	-17%	-22%	-17%	-28%
Cc1noc(C)c1-c1ccc(Nc2nc(-c3ccncc3)nc3ccccc23)cc1F	2%	/	/	/	/
Clc1ccc(Nc2nc(-c3ccccc3)c3ccccc3n2)c(Cl)c1	8%	-4%	6%	-1%	-7%[11.5 µM]
Cc1ccc(C(=O)Nc2noc3ccccc23)cc1	25µM*	0%	/	/	/
CCCc1nc(C)c2c(=O)[nH]c(-c3cc(S(=O)(=O)N4CCN(CC)CC4)ccc3OCC)nn12	14µM*!	-2%[53.3 µM]	-90%	/	?
Cc1c(C)n(Cc2ccc(-c3ccccc3C(=O)O)cc2)c2ccc(C(=O)N[C@@H](C)c3ccc([N+](=O)[O-])cc3)cc12	32µM*!	-17%	-28%	/	-33%
Cc1cc(N2CCN(C)CC2)nc2ccc(NC(=O)Nc3ccccc3)cc12	-12%	2%	?	-1%	62%
CCC(C)C(N)C1=NC(C(=O)N[C@@H](CC(C)C)C(=O)N[C@H](CCC(=O)O)C(=O)N[C@H](C(=O)N[C@H]2CCCCNC(=O)[C@H](CC(N)=O)NC(=O)[C@@H](CC(=O)O)NC(=O)[C@H](Cc3cnc[nH]3)NC(=O)[C@@H](Cc3ccccc3)NC(=O)[C@H]([C@@H](C)CC)NC(=O)[C@@H](CCCN)NC2=O)[C@@H](C)CC)CS1 (stereo partly specified)	7.9µM*!	10%[53.3 µM]	/	/	/
O=C(NO)c1cnc(NC2(c3ccccc3)CC2)nc1	11%	/	/	/	/
COc1cccc(C2CC(=O)N3CN(C4CCCCC4)CSC3=C2C#N)c1 (stereo unspecified)	11µM*	-23%	-16%	0%	-20%
C[C@@H](C(=O)Nc1ccc(Cl)cc1)C1CCC(c2ccnc3ccc(F)cc23)CC1 (stereo partly specified)	9%	/	/	/	/
O=C(O)Cc1nn(Cc2nc3cc(C(F)(F)F)ccc3s2)c(=O)c2nccnc12	11%[57.5 µM]	?	/	/	/
Nc1nc(Cl)nc2c1ncn2[C@@H]1O[C@H](COP(=O)(O)OP(=O)(O)OP(=O)(O)O)C(O)[C@H]1O (stereo partly specified)	/	-14%[53.3 µM]	/	/	/
Cc1ccc(-n2ncc3c(NCCO)ncnc32)cc1Cl	35µM*	-7%	?	3%	62%
CN1CCC[C@@H]1c1cccnc1	16µM*	6%[53.3 µM]	-17%	/	2%
Cc1oc(-c2cccc(Cl)c2)nc1CN1CCC(C(=O)NCCCN2CCN(c3ccc(F)cc3)CC2)CC1	?	4%	-46%	2%	?
O=C(Nc1cccc(C(F)(F)F)c1)c1cccc2cc(Oc3cc(CO)ncn3)ccc12	18%	/	/	/	/
CC1CCCN(CCCNC(=O)c2cc(Sc3ccc(F)cc3)nc3ccccc23)C1 (stereo unspecified)	2%	-4%	-24%	-2%	?
C#CC1(O)CC[C@H]2[C@@H]3CCC4=CCCC[C@@H]4[C@H]3CC[C@@]21C (stereo partly specified)	-8%[57.5 µM]	-17%[53.3 µM]	-9%	/	-5%
CCCCOC(=O)c1cccc(NC(=O)c2cc3ccccc3o2)c1	1%	-28%	-52%	0%	10µM*
O=C(OCC#CCSc1nnc(-c2ccc3ccccc3c2)o1)c1cccc(F)c1	10%[57.5 µM]	/	/	/	/
CCS(=O)(=O)c1ccc(C(=O)N2CCN(c3nc4c(OC)ccc(C)c4s3)CC2)cc1	-3%	-10%	-37%	0%	?
O=C(C1CCC(CNS(=O)(=O)c2cccs2)CC1)N1CCN(c2ccc(Cl)cc2)CC1 (stereo unspecified)	10%	-25%	-76%	1%	4µM*
Cc1cc(-c2cnn3c(NCC4CC(C)(O)C4)cc(Oc4cccnc4)nc23)ccc1C(=O)NC1CC1 (stereo unspecified)	9%[12.6 µM]	/	/	/	/
SMILES	NTMT1 inhibitor	FH mod	HTT-AS promoter	GALK inhibitor	HTT prom inh
Cc1ccc(-c2nc3scc(CCNS(=O)(=O)c4ccc(Oc5ccccc5)cc4)n3n2)cc1	12%	-2%	-84%	1%	20µM*
O=C(O)c1ccc(O)c2ncc(-c3n[nH]nc3-c3ccccc3)cc12	9%	/	/	/	/
O=C(Nc1ccc(S(=O)(=O)Nc2nc(-c3ccccc3)cs2)cc1)c1ccc2ccccc2c1	-10%	/	/	/	/
FC(F)(F)c1ccccc1-c1nc(NCc2ccc(-c3ccncc3)cc2)c2ccccc2n1	0%	/	/	/	/
CCS(=O)(=O)c1cccc(C(=O)N2CCN(c3nc4c(C)ccc(Cl)c4s3)CC2)c1	4%	-26%	-48%	-4%	11µM*
CCOC(=O)C1=C(CN2CCN(c3ccc(OC)cc3)CC2)NC(=O)NC1c1ccc(OC)cc1 (stereo unspecified)	?	-10%	-25%	1%	?
COc1ccc(-c2nc(CSCC(=O)N3CCN(c4ccc(F)cc4)CC3)c(C)o2)cc1	10%	-14%	-51%	-1%	13µM*
Cc1cc2ncc(-c3ccccc3)nc2cc1C	45µM*	0%	/	/	/
Cc1ccc(CCNC(=O)c2cc3c(s2)-c2c(C)cccc2OC3)cc1	89µM*	-32%	-12%	3%	-20%
CC(C)c1ccc(NC(=O)c2ccc(F)c(S(=O)(=O)N3CCc4ccccc4C3)c2)cc1	5%	-18%	-25%	2%	11µM*
COc1ccc(-c2nc3scc(CCNS(=O)(=O)c4ccc(Oc5ccccc5)cc4)n3n2)cc1	-4%	-20%	-32%	-3%	-30%
COc1ccccc1N1CCN(S(=O)(=O)c2ccc(F)c(C(=O)Nc3ccc(C)c(F)c3)c2)CC1	24%	-26%	-24%	0%	?
CO[C@@]1(NC(=O)CSCC#N)C(=O)N2C(C(=O)O)=C(CSc3nnnn3C)CS[C@@H]21	14µM*	3%[53.3 µM]	-1%	/	12%
COc1cccc(Nc2nc(C#N)nc(NC3CCCC3)n2)c1	-12%[57.5 µM]	/	/	/	/
N#Cc1cc2cc(CN3CCC(Nc4ncnc5sc(CC(F)(F)F)cc45)CC3)c(O)cc2n1Cc1cn[nH]c1	-30%	/	/	/	/
CCN1C(=O)c2ccccc2Sc2ccc(NC(=O)Nc3cc(C)cc(C)c3)cc21	5%	-25%	-46%	2%	20µM*
Cn1cc(/C=C2\C(=O)Nc3cccnc32)c2ccccc21	45µM*	/	/	/	/
COc1ccccc1CNS(=O)(=O)c1cc(C(=O)Nc2cccc(C(F)(F)F)c2)ccc1F	2%	?	-47%	0%	28µM*
COc1ccc(CNC(=O)c2cnn(-c3ccc(C)cc3)c2-n2cccc2)cc1OC	-6%	-4%	-37%	0%	16µM*
CSc1cccc(NC(=O)C2CCN(S(=O)(=O)c3ccc4[nH]c5c(c4c3)CCCCC5)CC2)c1	0%	-10%	-25%	2%	?
O=C(Nc1cccc(C(F)(F)F)c1)c1ccc(F)c(S(=O)(=O)N2CCc3ccccc3C2)c1	23%	?	-40%	-6%	28µM*
O=C1CCCC2=C1C(c1cccc(Cl)c1)N=C(Nc1nc3ccccc3o1)N2 (stereo unspecified)	9%	/	/	/	/
CCN(CC)CCOCCOC(=O)C1(c2ccccc2)CCCC1	10µM*	-2%[53.3 µM]	-9%	/	-13%
